Test [1] deals with Wnt5a (protein binding on small-molecule microarray). Kind of test: small molecules binding Wnt5a protein – biophysical, small-molecule microarray, 635/667 nm fluorescence, primary screen (AID 1142).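 Note: fluorescence read at 667 nm with signal to noise per printed feature.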 The following applies: 635 nm fluorescence, higher = more signal.
Test [2] in a line: ATP-based viability of Huh7 replicon cells – cell-based, CellTiter-Glo luminescence, basal, 48 h, cytotoxicity control for HCV replication inhibitor project, primary screen (AID 1143).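 Note: Huh7 hepatoma cells carrying a hepatitis C replication reporter with no stimulus; test concentration not given here.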 Conditions: higher = more signal, called active from +8 up or from −8 down. In general terms: Replicon systems follow genome replication, usually without infectious particles.
Test [3] can be described thus: Pseudomonas biofilm growth suppression – PAO1 strain, BacTiter-Glo luminescence, LB-PBS, primary screen (AID 1144). The following applies: P. aeruginosa PAO1 biofilm, 12 h, higher = more signal.
Test [4] is described as follows: basal CRE-LacZ reporter activity in PC12 – cell-based, unstimulated, primary screen (AID 1145). Conditions: no forskolin, luminescence, 4.5 h, higher = more signal, called active from +8 up or from −8 down.
Test [5] is described as follows: forskolin-driven CRE-LacZ activity in PC12 – cell-based, CRE-LacZ reporter, forskolin-stimulated, primary screen (AID 1146).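 Note: PC12 cells with 6xCRE LacZ reporter stimulated by forskolin 10 µM; beta-galactosidase reporter signal reflecting CREB driven transcription.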 The following applies: luminescence, 4.5 h, higher = more signal, called active from +8 up or from −8 down.
Test [6] concerns the target Streptavidin (Streptomyces avidinii) (UniProt P22629). Description: compounds binding control protein streptavidin – biophysical, small-molecule microarray, 635/667 nm fluorescence, artefact control for SMM compound annotation, primary screen (AID 1147).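 Note: signal reflects streptavidin binding to arrayed compounds as a control protein.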 The following applies: higher = more signal.
Test [7] in a line: probe aInhba binding on compound microarray – biochemical, small-molecule microarray, 635/667 nm fluorescence, primary screen (AID 1148).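 Note: score merges 667nm spot fluorescence with signal-to-noise for antibody binding to printed compounds.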 The following applies: higher = more signal.
Test [8] addresses Torsin-1A (Homo sapiens) (UniProt O14656). Description: TOR1A wild-type binding on microarray – cell lysate, small-molecule microarray, lysate, 635/667 nm, primary screen (AID 1149). Conditions: COS7 hTOR1A-WT lysate, 635 nm fluorescence, higher = more signal.
Test [9] has the same target. Description: torsin A mutant lysate binding on microarrays – cell lysate, small-molecule microarray, COS7 lysate, 635/667 nm fluorescence, primary screen (AID 1150).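 Note: score pools 667 nm emission and signal to noise measuring lysate protein binding.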 Conditions: COS7 hTOR1A mutant lysate, 635 nm fluorescence, higher = more signal.
The test system of test [10] is Sonic hedgehog protein (Shh). Description: Sonic hedgehog microarray binding compounds – biochemical, small-molecule microarray, 635/667 nm fluorescence, primary screen (AID 1151).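 Note: Shh protein binding to compounds spotted on small-molecule microarray slides; score combines spot fluorescence intensity with signal-to-noise across triplicate slides.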 The following applies: 635 nm fluorescence, higher = more signal.
A short description of test [11]: optical density shifts of acrAB sulA E. coli – strain DRC41, OD650, 48 h, E. coli filamentation inducer project, primary screen (AID 1152).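 Note: E. coli MC1000 strain DRC41 lacking acrAB efflux pump and sulA.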 The following applies: higher = more signal, called active from +8 up or from −8 down.
Test [12] in a line: probe aLefty1 binding on compound microarray – biochemical, small-molecule microarray, 635/667 nm fluorescence, primary screen (AID 1153).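 Note: score merges spot fluorescence with signal-to-noise ratio from the scanned slide images.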 Conditions: higher = more signal.
Test [13] can be described thus: plasmodial surface anion channel blockers, osmotic lysis – cell-based, P. falciparum Indochina, OD700, 1 h, primary screen (AID 1154). The following applies: P. falciparum Indochina infected RBC osmotic lysis, higher = more signal, called active from +8 up or from −8 down.
Test [14] in a line: plasmodial surface anion channel blockers, osmotic lysis – cell-based, P. falciparum Indochina, OD700, 2 h, primary screen (AID 1155).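 Note: lysis reports solute entry through the parasite surface anion channel PSAC.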 The following applies: P. falciparum Indochina infected erythrocytes, higher = more signal, called active from +8 up or from −8 down.
Test [15] in a line: changes in parasitized red cell lysis, either direction – P. falciparum Indochina, OD700, 3 h, PSAC antagonist project, primary screen (AID 1156). The following applies: P. falciparum-infected erythrocytes, osmotic lysis, higher = more signal, called active from +8 up or from −8 down.
The nature of test [16]: plasmodial surface anion channel blockers, osmotic lysis – cell-based, P. falciparum Indochina, OD700, 18 h, primary screen (AID 1157). The following applies: P. falciparum Indochina infected erythrocytes, osmotic lysis OD700, 18 h; higher = more signal, called active from +8 up or from −8 down.
The nature of test [17]: S6 kinase pathway phospho-S6 level changes – cell-based, A549, cytoblot, luminescence, serum-stimulated, primary screen (AID 1158).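 Note: serum-stimulated A549 lung adenocarcinoma cells; signal is phosphorylated S6 detected by cytoblot immunostaining with HRP secondary.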 The following applies: 5 h, higher = more signal.
Test [18] concerns the target NADPH oxidase 2 (Homo sapiens) (UniProt P04839). Description: compounds shifting NOX2 Amplex Red fluorescence – cell-based, HEK293-NOX2, PMA-stimulated, NOX inhibitor project, primary screen (AID 1159). Note: test concentration not given here. The following applies: 45 min, higher = more signal, called active from +8 up or from −8 down.
Test [19] addresses NADPH oxidase 4 (Homo sapiens) (UniProt Q9NPH5). Description: compounds shifting NOX4 Amplex Red fluorescence – cell-based, HEK293-NOX4, tetracycline-induced, NOX inhibitor project, primary screen (AID 1160). The following applies: HEK293-NOX4, Amplex Red H2O2 fluorescence, 45 min; higher = more signal, called active from +8 up or from −8 down.
Test [20] deals with NADPH oxidase 5 (Homo sapiens) (UniProt Q96PH1). Kind of test: compounds shifting NOX5 Amplex Red fluorescence – cell-based, HEK293-NOX5, NOX inhibitor project, primary screen (AID 1161). The following applies: HEK293-NOX5, ionomycin, 45 min, higher = more signal.
Chain of NADPH oxidase 5 (Homo sapiens) (Q96PH1 whole entry, looked up): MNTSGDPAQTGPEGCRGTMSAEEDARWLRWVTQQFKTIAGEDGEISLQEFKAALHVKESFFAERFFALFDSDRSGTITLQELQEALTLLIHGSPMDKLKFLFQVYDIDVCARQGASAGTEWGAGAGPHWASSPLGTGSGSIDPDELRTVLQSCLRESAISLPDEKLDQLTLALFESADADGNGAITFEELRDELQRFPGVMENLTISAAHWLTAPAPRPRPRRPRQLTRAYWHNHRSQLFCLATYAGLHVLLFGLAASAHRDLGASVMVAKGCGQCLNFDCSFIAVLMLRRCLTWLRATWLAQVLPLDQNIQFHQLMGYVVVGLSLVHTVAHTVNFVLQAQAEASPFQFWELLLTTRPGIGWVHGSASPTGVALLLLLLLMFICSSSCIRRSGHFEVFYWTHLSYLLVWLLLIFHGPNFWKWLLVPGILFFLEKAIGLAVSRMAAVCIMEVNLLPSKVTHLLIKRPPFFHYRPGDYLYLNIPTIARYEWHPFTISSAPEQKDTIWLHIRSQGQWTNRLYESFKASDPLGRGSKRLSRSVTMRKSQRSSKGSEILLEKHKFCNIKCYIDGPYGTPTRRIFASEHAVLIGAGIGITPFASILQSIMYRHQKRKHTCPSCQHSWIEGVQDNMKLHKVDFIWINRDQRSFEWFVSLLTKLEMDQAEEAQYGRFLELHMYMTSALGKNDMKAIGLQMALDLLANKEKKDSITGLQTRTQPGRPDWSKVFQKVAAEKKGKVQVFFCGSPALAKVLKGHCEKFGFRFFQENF

This passage reports composite z-score and z-score results from PubChem BioAssay.

Calls of active or inactive are those of the source. Unless noted, the rule behind the calls is not given here.

Chain of Streptavidin (Streptomyces avidinii) (P22629 whole entry, looked up): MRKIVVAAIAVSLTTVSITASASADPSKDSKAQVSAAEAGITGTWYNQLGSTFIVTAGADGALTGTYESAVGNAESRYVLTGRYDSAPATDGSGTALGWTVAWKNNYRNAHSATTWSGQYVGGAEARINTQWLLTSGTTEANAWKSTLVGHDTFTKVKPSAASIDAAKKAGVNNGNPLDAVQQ
Chain of NADPH oxidase 2 (Homo sapiens) (P04839 whole entry, looked up): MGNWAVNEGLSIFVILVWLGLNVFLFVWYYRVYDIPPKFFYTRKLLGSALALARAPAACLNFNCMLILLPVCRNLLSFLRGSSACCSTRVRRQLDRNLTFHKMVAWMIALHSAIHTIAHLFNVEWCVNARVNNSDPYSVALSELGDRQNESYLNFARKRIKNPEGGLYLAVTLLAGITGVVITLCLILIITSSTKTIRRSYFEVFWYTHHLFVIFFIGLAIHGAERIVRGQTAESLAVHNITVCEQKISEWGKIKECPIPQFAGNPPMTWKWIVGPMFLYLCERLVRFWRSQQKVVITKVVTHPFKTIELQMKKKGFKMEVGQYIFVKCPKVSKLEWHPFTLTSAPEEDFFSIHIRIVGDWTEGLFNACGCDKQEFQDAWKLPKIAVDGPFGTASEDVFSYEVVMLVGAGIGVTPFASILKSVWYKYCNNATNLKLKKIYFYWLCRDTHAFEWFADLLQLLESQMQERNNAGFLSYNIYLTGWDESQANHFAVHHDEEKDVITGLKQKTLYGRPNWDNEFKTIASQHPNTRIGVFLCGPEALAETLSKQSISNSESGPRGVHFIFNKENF
Chain of Torsin-1A (Homo sapiens) (O14656 whole entry, looked up): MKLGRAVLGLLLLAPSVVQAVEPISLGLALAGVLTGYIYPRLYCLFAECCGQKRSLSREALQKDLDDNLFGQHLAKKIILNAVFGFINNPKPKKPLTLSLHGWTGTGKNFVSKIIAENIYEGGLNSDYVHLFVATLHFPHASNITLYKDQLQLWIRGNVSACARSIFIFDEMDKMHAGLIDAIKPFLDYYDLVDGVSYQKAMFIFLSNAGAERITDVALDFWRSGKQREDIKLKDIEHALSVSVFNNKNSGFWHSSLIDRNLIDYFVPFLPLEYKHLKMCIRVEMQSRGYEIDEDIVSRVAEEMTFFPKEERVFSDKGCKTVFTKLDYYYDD
Chain of NADPH oxidase 4 (Homo sapiens) (Q9NPH5 whole entry, looked up): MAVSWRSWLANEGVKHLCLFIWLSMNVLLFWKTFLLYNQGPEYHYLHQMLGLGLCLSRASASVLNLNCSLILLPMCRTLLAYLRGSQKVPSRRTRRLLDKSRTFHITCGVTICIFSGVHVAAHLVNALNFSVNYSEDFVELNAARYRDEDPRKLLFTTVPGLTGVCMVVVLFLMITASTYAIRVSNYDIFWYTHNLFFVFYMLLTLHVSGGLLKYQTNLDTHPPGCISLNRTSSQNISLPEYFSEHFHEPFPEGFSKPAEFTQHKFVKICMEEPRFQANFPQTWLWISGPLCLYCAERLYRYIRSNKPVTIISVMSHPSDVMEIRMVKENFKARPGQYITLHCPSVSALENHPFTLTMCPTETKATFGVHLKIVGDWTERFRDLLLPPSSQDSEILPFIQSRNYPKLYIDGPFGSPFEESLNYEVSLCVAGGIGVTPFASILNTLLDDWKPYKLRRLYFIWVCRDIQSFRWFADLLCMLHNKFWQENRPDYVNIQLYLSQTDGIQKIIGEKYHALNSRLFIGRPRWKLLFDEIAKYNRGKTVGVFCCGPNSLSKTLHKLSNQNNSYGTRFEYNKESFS

`COC(=O)[C@H](C)NC(=O)CCC1CC(OC(=O)NCc2cccc3ccccc23)CC2(CCCC(COC(=O)NCCC(C)C)O2)O1` (stereo not given in full): the composite z-score is 0.0905 in test [1]; -0.224 in test [6]; -0.0695 in test [7]; 0.181 with Torsin-1A (Homo sapiens) [8]; 0.205 with Torsin-1A (Homo sapiens) [9]; 0.683 in [10]. For the same compound, the composite z-score in test [12] was 0.423. The z-score in test [2] was -0.842 (inactive); in [3] it was -0.386 (inactive); in [4] it was -0.522 (inactive); in test [5] it was -0.135 (inactive); in test [11] it was 0.782 (inactive); in test [13], 6.93 (inactive). Besides, the z-score in test [14] was 0.663 (inactive); in [15], -0.355 (inactive); in [16], 0.197 (inactive); in test [17], -0.463; in [18], 1.74 (inactive); in test [19] it was 0.703 (inactive). Further, in test [20], the z-score was 1.52.
For the compound `COC(=O)[C@H](C)NC(=O)CCC1CC(OC(=O)NCc2cccc3ccccc23)CC2(CCCC(COC(=O)NCCCN3CCCC3=O)O2)O1` (stereo not given in full), the composite z-score was 0.205 in [1]; 0.865 in test [6]; -0.152 in [7]; 0.519 with Torsin-1A (Homo sapiens) [8]; 0.745 with Torsin-1A (Homo sapiens) [9]; 0.608 in test [10]. For the same compound, the composite z-score in test [12] amounted to 0.582. Moreover, the z-score in test [2] is -0.0671 (inactive); in test [3], -1.07 (inactive); in test [4] it was -0.438 (inactive); in test [5], -0.178 (inactive); in [11], -3.55 (inactive); in [13] it was 0.381 (inactive). In addition, the z-score was 0.397 (inactive) in [14]; 0.0085 (inactive) in [15]; 0.246 (inactive) in test [16]; -0.463 in test [17]; -0.383 (inactive) in test [18]; -0.0825 (inactive) in test [19]. Besides, the z-score in [20] is -0.075.
`O=C1C[C@@H](O)[C@@H](O)[C@@H]2[C@@H]3C(=O)N(Cc4ccccc4)C(=O)[C@@H]3CC[C@H]12`: the composite z-score in test [1] was 0.0217; in [6], 0.636; in test [7], -0.0719; with Torsin-1A (Homo sapiens) [8] it was 0.176; with Torsin-1A (Homo sapiens) [9], 0.37; in [10], 0.718. Also, in test [12], the composite z-score was -0.147. Moreover, the z-score was -0.3 (inactive) in test [2]; -0.473 (inactive) in test [3]; -0.293 (inactive) in test [4]; -0.497 (inactive) in test [5]; -0.675 (inactive) in test [11]; 1.56 (inactive) in test [13]. Further, the z-score is 0.586 (inactive) in test [14]; 0.215 (inactive) in test [15]; 0.526 (inactive) in test [16]; -0.254 in [17]; 2.31 (inactive) in test [18]; -0.79 (inactive) in [19]. In addition, the z-score in test [20] is 0.127.
Take `CCN1C(=O)[C@H]2[C@H]3[C@H](O)[C@H](O)CC(=NO[C@H](C)c4cn([C@H](CO)Cc5ccccc5)nn4)[C@@H]3CC[C@H]2C1=O`: the composite z-score in test [1] is 0.217; in test [6], 0.307; in test [7] it was -0.105; with Torsin-1A (Homo sapiens) [8], 0.265; with Torsin-1A (Homo sapiens) [9] it was 0.556; in [10], 0.742. In test [12], this compound registered a composite z-score of -0.323. The z-score in [2] was 0.399 (inactive); in test [3], 1.05 (inactive); in [4], -0.385 (inactive); in [5], -0.228 (inactive); in [11], -0.238 (inactive); in test [13], 0.334 (inactive). Besides, the z-score was 0.15 (inactive) in test [14]; -0.0073 (inactive) in [15]; 0.123 (inactive) in test [16]; -0.598 in test [17]; 0.384 (inactive) in test [18]; 0.293 (inactive) in [19]. In test [20], the z-score is -0.116.
